# Experimental data: PubChem BioAssay
# Measured potencies and affinities stand elsewhere. The source made the active and inactive calls. Cut-off not given; nearly all actives show IC50 up to about 0.91 µM.
# Target: Calcium-dependent protein kinase 4 (Plasmodium falciparum (isolate 3D7)) (UniProt Q8IBS5)
# Assay: PfCDPK4 kinase inhibitors, biochemical, TCAMS library (AID 1159588)
# Settings: recombinant PfCDPK4, Kinase-Glo ATP depletion luminescence
# Calcium-dependent protein kinase 4 (Plasmodium falciparum (isolate 3D7)), sequence (Q8IBS5 whole entry, looked up): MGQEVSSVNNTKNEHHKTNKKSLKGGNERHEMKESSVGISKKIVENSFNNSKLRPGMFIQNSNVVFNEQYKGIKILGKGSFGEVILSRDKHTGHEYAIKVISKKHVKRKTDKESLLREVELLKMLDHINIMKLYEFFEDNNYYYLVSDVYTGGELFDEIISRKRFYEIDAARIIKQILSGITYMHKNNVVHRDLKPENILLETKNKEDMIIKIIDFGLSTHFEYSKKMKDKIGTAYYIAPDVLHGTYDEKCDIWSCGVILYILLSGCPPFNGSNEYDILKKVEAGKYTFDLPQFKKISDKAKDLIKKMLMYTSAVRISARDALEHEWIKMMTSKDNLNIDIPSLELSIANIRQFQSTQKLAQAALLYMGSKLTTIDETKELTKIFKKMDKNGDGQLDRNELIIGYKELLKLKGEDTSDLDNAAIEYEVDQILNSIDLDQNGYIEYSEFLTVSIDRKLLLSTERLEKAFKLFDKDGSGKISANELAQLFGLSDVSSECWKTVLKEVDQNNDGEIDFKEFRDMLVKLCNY
row,SMILES,outcome
1,CN1CCN(Cc2cccc(-c3ccc4c(Nc5cc(O)c(Cl)cc5F)ccnc4c3)c2)CC1,inactive
2,COc1c(CN2CCOCC2)cccc1-c1cc2c(-c3ccc(C(=O)O)c(C(C)C)c3)ccnc2[nH]1,inactive
3,CC(=O)Nc1cccc(Nc2nccc(Nc3ccc(Oc4ccccc4)cc3)n2)c1,inactive
4,C#CCNC(=O)c1ccc(-c2ccnc(Nc3cccc(CCCN4CCOCC4)c3)n2)s1,inactive
5,CN(c1ccc2c(c1)nc(NCc1ccccc1)n2C)c1ccnc(Nc2ccc(CS(C)(=O)=O)cc2)n1,inactive
6,CN(C)CC(O)COc1ccc(Nc2ncc([N+](=O)[O-])c(Nc3ccccc3O)n2)cc1 (centres undefined),inactive
7,N=C(N)c1ccc(Nc2nc(Nc3ccc(-c4ccccc4)cc3)ncc2[N+](=O)[O-])cc1,inactive
8,CC(=O)c1ccc(NC(=O)Nc2ccc(N(C)c3ccnc(Nc4cccc(CS(C)(=O)=O)c4)n3)cc2)cc1,inactive
9,N#Cc1cnc(Nc2ccc(Oc3ccccc3)cc2)nc1Nc1cccc(S(N)(=O)=O)c1,inactive
10,Cc1ccc(Nc2nc3cc(Nc4ccnc(Nc5cccc(CS(C)(=O)=O)c5)n4)ccc3o2)cc1,inactive
11,O=C(O)c1cccnc1Sc1ccc(Cl)cc1,inactive
12,CC(=O)Nc1nc(C)c(-c2csc(Nc3ccc(Cl)cc3)n2)s1,inactive
13,COc1cccc(Nc2nccc(-c3c(-c4cccc(NC(=O)c5c(F)cccc5F)c4)nn4ccccc34)n2)c1,inactive
14,CN(c1ccc(NC(=O)Nc2cc(C(F)(F)F)ccc2F)cc1)c1ccnc(NCCN2CCOCC2)n1,inactive
15,COc1cccc(-n2ncc3c(N/N=C/c4ccc(CN(C)CCN(C)C)cc4)ncnc32)c1,inactive
16,Nc1ncc(-c2cccc(F)c2)cc1-c1nc2ccc(F)cc2[nH]1,inactive
17,CS(=O)(=O)Cc1cccc(Nc2ncc(Cl)c(Nc3cccnc3C(N)=O)n2)c1,inactive
18,COc1c(CN2CCCC2)cccc1-c1cc2c(-c3ccc(C(=O)O)c(C(C)C)c3)ccnc2[nH]1,inactive
19,CN(c1ccc(NC(=O)Nc2cccc(Cl)c2)cc1)c1ccnc(N)n1,inactive
20,CC(=O)Nc1ccc(Nc2ncc([N+](=O)[O-])c(Nc3ccccc3C(N)=O)n2)cc1,inactive

row,SMILES,outcome
1,CN(c1ccc2c(c1)nc(NCc1ccc(F)cc1)n2C)c1ccnc(Nc2ccc(CS(C)(=O)=O)cc2)n1,inactive
2,CCN(CC)CCCNc1nccc(N(C)c2ccc(NC(=O)Nc3cc(C(F)(F)F)ccc3F)cc2)n1,inactive
3,NS(=O)(=O)c1cccc(Nc2nccc(-c3cnn4ncccc34)n2)c1,inactive
4,CN1CCC(NC(=O)c2cccc(Nc3cc(Nc4cccc(Br)c4)ncn3)c2)CC1,inactive
5,CCN(CC)CCNC(=O)c1ccc(Nc2ncc([N+](=O)[O-])c(Nc3ccccc3OC)n2)cc1,inactive
6,O=C(Cc1ccc(Nc2nccc(Nc3cccc4[nH]ncc34)n2)cc1)Nc1ccc(C(F)(F)F)cc1,inactive
7,Cc1ccc(S(=O)(=O)Nc2ccc(Nc3nccc(Nc4cccc5[nH]ncc45)n3)cc2)cc1,inactive
8,Oc1cc(-c2nc(-c3ccccc3)[nH]c2-c2ccncc2)ccc1Cl,inactive
9,CN(c1ccc(NC(=O)Nc2cc(C(C)(C)C)on2)cc1)c1ccnc(NCCN2CCOCC2)n1,inactive
10,COc1ccc(-c2cnn3ccc(Nc4cc(OC)c(OC)c(OC)c4)nc23)cc1OC,inactive
11,O=C(NCCN1CCCCC1)c1cccc(Nc2nccc(Nc3ccc(Oc4ccccc4)cc3)n2)c1,inactive
12,O=c1[nH]ccc2nc(N[C@@H]3CCNC3)nc(Nc3ccc4c(c3)S(=O)(=O)CC4)c12,inactive
13,Cc1cc(Nc2nc(Nc3cccc(Cl)c3)nc3ccccc23)n[nH]1,inactive
14,C(=N\Nc1nccc2sc(-c3ccccc3)cc12)/c1cccnc1,inactive
15,Cn1nc(-c2ccc(NC(=O)Nc3ccc4ccccc4c3)c(F)c2)c2cnc(NCCN3CCOCC3)nc21,inactive
16,Cn1cnc2c(Nc3ccncc3)nc(-c3ccc4c(c3)OCO4)nc21,inactive
17,Cc1ccc(O)cc1Nc1ccnc2cc(-c3cccc(CNCCS(C)(=O)=O)c3)ccc12,inactive
18,Fc1cc(Cl)ccc1Nc1ccnc2cc(-c3ccc(CNCCN4CCOCC4)o3)ccc12,inactive
19,N=C(N)c1ccc(Nc2nccc(Nc3nc(-c4ccccc4)cs3)n2)cc1,inactive
